Among all 16,000 compounds or so, about 130 (0.81%) were called active. Shown is part of a subset that was picked to be rich in actives. Unmarked numbers belong to inactive results. No stated cut-off is given here; in the data, active means inhibition above about 75%; inactive means the rest.

What is called inhibition is the change of the read-out against control, counted positive when it falls.

For this assay, the target named is NADPH oxidase 1 (Homo sapiens) (UniProt Q9Y5S8). The assay can be described thus: blocks human NADPH oxidase 1 activity (AID 1792). The settings on record: HT29 cells, luminol chemiluminescence ROS; at 6.7 µM; stronger effect = higher value.
NADPH oxidase 1 (Homo sapiens), sequence (Q9Y5S8 whole entry, looked up): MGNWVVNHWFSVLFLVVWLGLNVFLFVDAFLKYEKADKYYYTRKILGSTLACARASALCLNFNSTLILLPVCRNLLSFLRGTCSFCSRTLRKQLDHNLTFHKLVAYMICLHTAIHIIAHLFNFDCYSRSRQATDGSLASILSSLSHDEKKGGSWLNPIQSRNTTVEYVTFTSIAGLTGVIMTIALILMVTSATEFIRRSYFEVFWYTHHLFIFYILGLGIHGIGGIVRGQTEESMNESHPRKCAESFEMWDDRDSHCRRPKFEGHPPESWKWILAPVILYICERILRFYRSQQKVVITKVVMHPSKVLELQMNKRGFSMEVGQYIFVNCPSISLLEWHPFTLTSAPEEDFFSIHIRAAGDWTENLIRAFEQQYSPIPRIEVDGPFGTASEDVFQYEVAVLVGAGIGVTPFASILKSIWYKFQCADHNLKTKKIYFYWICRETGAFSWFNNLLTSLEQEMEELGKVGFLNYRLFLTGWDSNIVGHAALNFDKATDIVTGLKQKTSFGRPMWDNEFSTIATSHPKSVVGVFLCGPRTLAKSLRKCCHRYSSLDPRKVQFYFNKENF
Take `N#CCc1ccc(NC(=O)c2ccccc2C(=O)Nc2ccc(CC#N)cc2)cc1`: the inhibition is -21.7%.

Regarding `Cc1ccc(CSC(=N)N)cc1`, the inhibition was -35.4%. As to `COc1ccc(OCCC(=O)NNC(=S)Nc2cc(Cl)ccc2Cl)cc1`, the inhibition was -22.8%. For `Cc1ccc2oc(-c3cccs3)nc2c1` the value was -69.6%; for `Cc1[nH]c2c(F)cc(F)cc2c(=O)c1I`, -29.2%. Consider `CSc1sc(C(=O)NC2CC2)c(-c2ccc(Cl)cc2)c1C#N`, for which the inhibition was -9.35%. Turning to `Cc1c(CC(=O)Oc2ccc([N+](=O)[O-])cc2)sc2ccc(Cl)cc12`, the inhibition was 15.6%.

As for `NS(=O)(=O)c1cc(C(F)(F)F)cc(C(F)(F)F)c1`, the inhibition is -30.4%.

Consider `O=C(O)c1ncoc1-c1cccc(Cl)c1`, for which the inhibition was -52.4%. Consider `N#CNC(N)=Nc1cc(Cl)ccc1Cl`, for which the inhibition was -53.6%.

Regarding `N#Cc1c(C2CCCCC2)[nH]c(=S)[nH]c1=O`, the inhibition is -8.73%. With `O=C(O)C#Cc1cccc2ccccc12`, the inhibition was -49.7%.

In the case of `O=C(c1ccccc1I)c1c[nH]c2ccccc12`, the inhibition is 13.6%.

Consider `N#C/C(=C\c1sccc1Oc1ccccc1)S(=O)(=O)c1ccc(C(F)(F)F)cn1`, for which the inhibition was -16.5%.

As for `CCOC(=O)CC(=O)CSc1nnc(N)s1`, the inhibition was -48%. With `Cc1oc(-c2ccc(Cl)cc2)cc1C(=O)N1CCOCC1`, the inhibition is 4.54%.

`Cc1onc(-c2ccccc2)c1C(=O)Sc1ccc(C(F)(F)F)cn1`: the inhibition is -30.5%. For `COc1ccc(COCC(O)CN2CCC(C(N)=O)CC2)cc1` (stereo not drawn), the inhibition is -52.2%. The result for `COC(=O)c1cccc(CSc2ncccc2C(=O)O)c1` reads -48.1%; that for `CN(C)/C=N/NC(=O)c1nc(-c2cccc(-n3cccc3)c2)no1`, 18.8%; that for `O=C1NCCN1CCNS(=O)(=O)c1cc(Cl)sc1Cl`, 14.5%. As to `Cc1cc(C(=O)NCCNS(=O)(=O)c2ccc(Cl)cc2)c(C)o1`, the inhibition was 2.68%. Turning to `CC(C)n1c(SCC(=O)c2cccc([N+](=O)[O-])c2)nc2cc(C(F)(F)F)ccc21`, the inhibition was 4.76%. The result for `O=C(O)CC(CC(=O)Oc1ccccc1N1CCCCC1)c1ccccc1` (stereo not drawn) reads -24.8%; that for `O=C(O)CC1(CC(=O)NCc2ccco2)CCCCC1`, -9.49%. For `NC(=O)c1ccc(-c2csnn2)cc1` the value was -4.63%; for `CCOC(=O)c1c[nH]n2c(=O)c3c(nc12)CCC3`, -13%; for `CN(C)CCC(O)c1ccc2c(c1)OCCCCO2` (stereo not drawn), -25.5%. Turning to `COC(OC)c1ccnc(SCC(=O)Nc2ccc(C(C)C)cc2)n1`, the inhibition is -5.58%. The result for `Fc1ccc(NC(=S)N2CCN=C2Nc2ccc(F)cc2)cc1` reads -49.7%; that for `C=C(C)c1cccc(C(C)(C)NC(=O)CC(C)=O)c1`, -17.3%. Regarding `Cc1ccc(S(C)(=O)=NC(=O)NS(=O)(=O)Oc2ccc(Cl)cc2Cl)cc1` (stereo not drawn), the inhibition was -64.7%.

For `CN(Cc1nnc(-c2ccc3ccccc3c2)o1)c1nnc(C(F)(F)F)s1`, the inhibition is 10.6%. The result for `Cn1nc(-c2ccccc2)cc1N` reads 12.5%; that for `CCCCNc1nc(N)ns1`, -43%. For `N#CCCN(CCc1ccccn1)S(=O)(=O)c1ccc2c(c1)CCO2` the value was 35.1%.

As to `N#Cc1cccnc1NNC(=O)Nc1ccc(OCc2ccccc2)cc1`, the inhibition is 61.8%. The result for `COc1cc(OC)nc(/N=C/c2nc(-c3ccccc3)oc2O)n1` reads 16.6%; that for `O=S(=O)(Oc1ncccc1C(F)(F)F)c1cccc(F)c1`, -33.3%; that for `O=C(NC(=S)Nc1nc(-c2ccc(Cl)cc2)cs1)C1CC1`, -57.1%.

Regarding `NNC(=O)c1csc(COc2ccc(C3SCCS3)cc2)n1`, the inhibition was 4.76%.

For the compound `O=S(=O)(c1ccc2c(c1)OCCO2)N1CCN(c2ccc(C(F)(F)F)cn2)CC1`, the inhibition is -13.2%.

For `O=C1c2ccccc2C(=O)N1CNc1ccc(C2CCCCC2)cc1`, the inhibition was -10.4%. The result for `N/C(=N\OS(=O)(=O)c1ccc(C(F)(F)F)cc1)C1CSCCS1` (stereo not drawn) reads -14.1%. The result for `CN(C)NC(=O)c1csnc1-c1c(Cl)cccc1Cl` reads -20.2%. For `Cc1nn2c(=O)c3c4c(sc3nc2[nH]c1=O)CCCC4` the value was -87%. In the case of `CC1(C)C2CC[C@](C)(C2)C1NC(=O)c1c(Cl)cccc1Cl` (stereo partly drawn), the inhibition is -15.2%.

On to `CN([C@H]1CCN2CCc3ccccc3C2C1)S(C)(=O)=O` (stereo partly drawn), for which the inhibition is -68.5%. Consider `COC(=O)c1c(C)noc1-c1ccno1`, for which the inhibition was -21.7%. For the compound `NNC(=O)CC1C(=O)NCCN1Cc1c(Cl)cccc1Cl` (stereo not drawn), the inhibition is 14.9%.

For `CC(C)c1ccc(N2C(=O)/C(=C\c3ccc(-c4ccc([N+](=O)[O-])cc4)o3)SC2=S)cc1`, the inhibition is -23.7%. In the case of `N/C(Cc1ccc(F)cc1F)=N\OC(=O)c1cccc(C(F)(F)F)c1`, the inhibition is -67.4%. For the compound `Cn1c(=O)c(/C(N)=N/OC(=O)c2ccccc2Cl)cn(-c2ccccc2)c1=O`, the inhibition is -28.3%.

On to `O=C(Cn1nnc2ccccc21)NCCSCc1ccco1`, for which the inhibition is 16.2%.

Take `Clc1ccc(CO/N=C/c2nc3ccccc3s2)cc1`: the inhibition is -46.7%. The result for `FC(F)(F)c1ccc(/C=N/Nc2nccc(C(F)(F)F)n2)cc1` reads -24.2%. In the case of `CC(=O)Nc1ccc(F)cc1F`, the inhibition was -7.89%.

Take `COc1ccc(Cc2nnc(SC)[nH]c2=O)cc1`: the inhibition is -41.8%. The result for `FC(F)(F)c1cccc(-n2c(-c3ccncc3)n[nH]c2=S)c1` reads -29.9%; that for `COc1cccc2c1c(NS(=O)(=O)c1cn(C)cn1)nn2C`, -41.2%; that for `CSc1n[nH]c(=O)n1-c1cccc(C(F)(F)F)c1`, -36.5%. For `COc1cccc(NC(=S)NNC(=S)NC2CC3CCC2C3)c1` (stereo not drawn) the value was 87.8% (active). `COc1ccc(/C(C)=N/Nc2c([N+](=O)[O-])cc(C(F)(F)F)cc2[N+](=O)[O-])cc1CC#N`: the inhibition is -38.4%. In the case of `Cc1nc(-c2ccccc2)sc1-c1nnc(C2CC2)o1`, the inhibition was -8.29%. For the compound `C#CC(C)(CC)OCC(O)CS(=O)(=O)O` (stereo not drawn), the inhibition is -13.2%. For `O=C(c1ccc(C#Cc2ccccc2)o1)N1CCCCC1` the value was -23.7%; for `Cc1nnsc1C(=O)N/N=C/c1ccccc1Cl`, 26.6%.

As for `OC(CNCc1ccc2c(c1)OCO2)COc1ccccc1` (stereo not drawn), the inhibition is -16.2%.

Regarding `CC1(C)c2ccccc2-n2c1cc(O)c(-c1ccccc1)c2=O`, the inhibition was -50%. For the compound `O=C(CSC(=S)N1CCCCC1)c1c(F)cccc1F`, the inhibition is 16%.

In the case of `CC(=O)N1CCc2cc(NC(=S)Nc3ccccc3Cl)ccc21`, the inhibition is 11.8%. For `CCOC(=O)/C(=N/Nc1ccccc1)C(C)=N` the value was -20%. `O=C(N[C@@H](Cc1ccc(O)cc1)C(=O)O)OCc1ccccc1`: the inhibition is -6.06%. In the case of `NNC(=O)c1ccc(Cl)cc1Cl`, the inhibition was -29.6%. The result for `O=C(Nc1ccccc1)N1CCN(Cc2ccccc2)CC1` reads -18.5%. As to `O=C(NCc1ccccc1)c1cc2sccc2s1`, the inhibition was -33%. The result for `COC(=O)c1sccc1-c1ccc(/C(C)=N/NC(N)=O)o1` reads -53.5%. For `O=C(NCc1cc2ccccc2s1)C1CN(C(c2ccccc2)c2ccccc2)C1` the value was -2.49%. As to `CCOC(=O)c1cc(C)nc(Sc2ccccc2NC(=O)Nc2ccc(Cl)cc2)c1C#N`, the inhibition was 34.3%. The result for `Cc1[nH]c2ccccc2c1Sc1ccc(Cl)cc1` reads -26.1%; that for `CCOC(=O)/C(C#N)=C/N/S(C)=N/N=C/c1ccc(N(C)C)cc1` (stereo not drawn), 3.26%. For `CN(C)c1ccc(C=Nc2ccc(S(N)(=O)=O)cc2)cc1` the value was -7.18%; for `COc1ccc(NC(=O)C2CC(C)=C(C)CC2C(=O)O)c(N2CCOCC2)n1` (stereo not drawn), -11.6%. As for `Cc1ncn2cc(-c3ccc(Cl)cc3Cl)[nH]c(=O)c12`, the inhibition is -12%. The result for `COC(=O)c1ccccc1-c1c2ccc(=O)cc-2oc2cc(O)ccc12` reads -13%; that for `O=C(NCc1cccnc1)Nc1cccc(NC(=O)NCc2cccnc2)c1F`, -23.7%; that for `CCOC(=O)c1sc(SC)c(-c2ccccc2)c1N`, 0%. With `O=C(CNC(=O)c1ccccc1F)c1ccc(Br)cc1`, the inhibition is -16.2%.

For the compound `Cc1nn(C)c(C)c1Sc1nccc(-c2cccnc2)n1`, the inhibition was 17.5%. Turning to `N/C(=N/OC(=O)NC(=O)c1c(Cl)cccc1Cl)c1ccc(F)cc1F`, the inhibition is -11.4%. Consider `Cc1cc(Cl)ccc1NC(=S)NNC(=S)Nc1ccc(F)cc1`, for which the inhibition was 87.6% (active). Regarding `O=C1C(Cl)=C(Oc2cc(Cl)c(Cl)cc2Cl)C(=O)c2ccccc21`, the inhibition was 64%. For the compound `O=C(NCc1csc(-c2cccs2)n1)Nc1ccccc1-c1ccccc1`, the inhibition was 11.9%. As for `CCOC1=NC(C(F)(F)F)(C(F)(F)F)N=C(N2CCOCC2)O1`, the inhibition is -12.7%. The result for `O=C1C=C(NNc2ccccc2)CCC1` reads -9.52%.

As for `Cc1ccc(OC(=O)c2nn(-c3ccccc3)nc2C)c([N+](=O)[O-])n1`, the inhibition was -75.6%.

For `O=C(NCc1ccc2c(c1)OCO2)c1cccc2c1OCCCO2`, the inhibition is -22.4%. On to `CN(NS(=O)(=O)CS(C)(=O)=O)c1ncccc1[N+](=O)[O-]`, for which the inhibition was -4.72%. The result for `CCOC(=O)Cc1cnc(NN=C2C3CC4CC(C3)CC2C4)s1` reads 55.1%. `CC(C)(C)c1cc(NC(=O)/C(C#N)=C/c2cccc(Cl)c2Cl)c(C(N)=O)s1`: the inhibition was -9.18%. As to `CS/C(=N/S(=O)(=O)c1c(C)noc1C)NNC(=O)Nc1ccc(Cl)cc1`, the inhibition is 20%.

For `Cn1nnnc1SCC(=O)Nc1ccc(OC(F)(F)F)cc1`, the inhibition is 12%.

With `Oc1c(Cl)c(Cl)c(Cl)c2ccccc12`, the inhibition is -9.97%.

Source of the values: PubChem BioAssay AID1792 (The Scripps Research Institute Molecular Screening Center, 2009).
